# Experimental data taken from PubChem BioAssay AID686978 (National Center for Advancing Translational Sciences (NCATS), 2013).
# Among all 420,000 compounds or so, about 64,000 (15%) were called active. Not shown: some 27% with an inconclusive outcome. A selection follows. Values without a mark were called inactive. The call rests on the fitted dose curve; in most records, active means well fitted inhibition curve with a large enough effect; inconclusive means small, poorly fitted or top-dose-only effect; inactive means flat fitted curve, though single readings scatter.
# Test: qHTS for Inhibitors of human tyrosyl-DNA phosphodiesterase 1 (TDP1): qHTS in cells in absence of CPT; further: nearly all actives have a fitted effect of over 55% in size
# Conditions: DT40 Tdp1-/- hTDP1 cells, no CPT, ATP luminescence, 48 h; activity change, negative = growth inhibition: at 46.2 µM (top of the series)
# In short: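 DT40 Tdp1-/-;hTDP1 cells, no CPT (DMSO vehicle only), 400 cells/well; compounds pin-transferred; ≥48 hr, 37 °C; CellTiter-Glo 30 min RT dark, luminescence read.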
# On the % scale 0 is the no-effect control and ±100 the full control effect; potency means the concentration at half of the fitted maximal effect.
SMILES,"activity change, negative = growth inhibition",Potency
Cc1ccn2cc(C(=O)NC3CCN(Cc4ccccc4)CC3)nc2c1,-12.8%,
O=C1c2ccccc2S(=O)(=O)N1Cc1c(F)cccc1Cl,-21.6%,
COc1cccc(NC(=O)CN(C)C(=O)c2cc(C3CC3)nn2-c2ccccc2)c1,-5.3%,
COc1ccc(N2C(=O)CC(N3CCC(C(N)=O)CC3)C2=O)cc1 (stereo unspecified),-2.52%,
COc1ccc(C(CNC(=O)c2ccc(S(=O)(=O)Nc3ccccc3C)cc2)N2CCOCC2)cc1 (stereo unspecified),-29.7%,
Cc1cc(C)n(-c2nc(O)cc(=O)[nH]2)n1,8.33%,
CN(CC(=O)NCc1ccncc1)S(=O)(=O)c1ccc(Br)cc1,-7.58%,
Cn1sc(=O)c2cc(S(=O)(=O)NC3CC3)ccc21,,10.3 µM (active)
CC1CCCN(S(=O)(=O)c2ccc3[nH]c(=O)cc(C(=O)NCCc4ccc(Cl)cc4)c3c2)C1 (stereo unspecified),3.52%,
S=C(NCC1CCCO1)N1CCN(c2ccc(Cl)c(Cl)c2)CC1 (stereo unspecified),,20.6 µM (active)
COc1ccc(OC)c(NC(=O)CSc2nc3cccnc3n2C)c1,,16.4 µM (active)
Cc1ccccc1CN1CCN(CC(=O)NCc2ccccn2)C1=O,0.195%,
COc1ccc(/C=C/C(=O)NC(=S)NN2CCCCC2c2cccnc2)cc1 (stereo unspecified),-37.1%,
CCn1c(NCCc2ccc(OC)c(OC)c2)nc2c1c(=O)n(C)c(=O)n2C,,7.31 µM (active)
COc1ccc(-c2nnc(SC(=O)N3c4ccccc4Sc4ccccc43)o2)cc1,,7.94 µM (active)
COCCn1c(N)c(N(Cc2ccccc2)C(=O)C2CCCCC2)c(=O)[nH]c1=O,-18.9%,
CCc1nn(CC(=O)N2CCN(CC)CC2)c(=O)c2cccn12,-0.686%,
CC1CCN(C(=O)COC(=O)CCC(=O)c2cccs2)CC1,-4.71%,
Nc1ccccc1N,,7.7 µM (active)
CCCN(C(=O)CSc1nnnn1C)c1c(N)n(Cc2ccccc2)c(=O)[nH]c1=O,-8.42%,
CC1=CC=CC2=N/C(=N\S(=O)(=O)c3ccc(F)cc3F)c3ccccc3CN12,-23.1%,
CCC1CO/C(=C(\C(=C(Cl)Cl)N2CCOCC2)[N+](=O)[O-])N1 (stereo unspecified),8.25%,
Cc1ccc(-c2nc(C)sc2CC(=O)O)cc1,0.642%,
CC1CCCCN1C(=O)Cn1c(=O)oc2cc(S(=O)(=O)N3CCCCC3)ccc21 (stereo unspecified),-16.6%,
Cc1c(CN2CCC(C)CC2)c(=O)n(-c2ccccc2)n1C,0.472%,
CCOC(=O)c1sc(NC(=O)C2CSC3(C)CCC(=O)N23)nc1C (stereo unspecified),-3.05%,

SMILES,"activity change, negative = growth inhibition",Potency
CCOc1ccc(-c2nonc2NC(=O)c2oc3ccc(CC)cc3c2C)cc1,,20.6 µM (active)
CCOC(=O)CSc1nc(C)cc2c1C(=O)OC2,9.81%,
Cc1ccc(S(=O)(=O)c2nc(NCCCn3ccnc3)sc2Cl)cc1,,20.6 µM (active)
C(=Nc1ccc(/C=C/c2ccnc3ccccc23)cc1)Nc1ccc(/C=C/c2ccnc3ccccc23)cc1,,8.91 µM (active)
CC(OC(=O)c1cccc(S(=O)(=O)N2CCOCC2)c1)C(=O)NCC1CCCCC1 (stereo unspecified),2.27%,
C#CCOCCOCCOCCNc1nc(N2CCN(C(=O)C([C@@H](C)O)n3cc([C@@H](N)CCCCN)nn3)CC2)nc(N2CCN(C(=O)[C@H](CCCCN)n3cc(CN)nn3)CC2)n1 (stereo partly specified),-15%,
COc1ccc(-n2nc3c(N4CCC(C(=O)NCc5ccccc5)CC4)nnc(C)c3c2C)cc1,0.177%,
O=C(CN1C(=O)NC2(CCCCC2)C1=O)NCCc1c[nH]c2ccccc12,-15.7%,
COc1ccc(NC(=O)CSc2nc(SC)ns2)c(OC)c1,-27.9%,
CC(C)(C)NC(=O)CSc1nnc(NC(=O)CCc2ccccc2)s1,-17.3%,
CCCCCCCCCCOC(=O)C[N+](C)(C)CC1CCCCC1O (stereo unspecified),-24.1%,
COc1ccc(Cl)cc1NC(=O)CN(C)C(=O)c1cc(-c2cccs2)nn1-c1ccccc1,,18.4 µM (active)
CCCC1CC(C)(C(=O)Cn2[nH]c(=O)ccc2=O)OC1=O (stereo unspecified),-8.19%,
COc1ccc(N2CCN(C(=O)COc3ccc4c(C)cc(=O)oc4c3)CC2)cc1,-28%,
CCCn1nc(C(=O)NNC(=O)CSCC(=O)Nc2cc(C)on2)c2ccccc2c1=O,-4.94%,
CCOC(=O)c1c(-c2ccc(-c3ccccc3)cc2)csc1NC(=O)CCC(=O)O,15.5%,
Cc1ccc(NC(=O)C(Cc2ccccc2)NS(=O)(=O)c2ccc3c(c2)oc(=O)n3C)cc1C (stereo unspecified),5.28%,
CC1CCCCN1C(=S)NCc1ccccc1 (stereo unspecified),-7.02%,
Cc1ccc(C(=O)N/N=C/c2cccc3ccccc23)cn1,-2.46%,
O=C(NC(c1ccc(Cl)cc1)c1cnccn1)C1CCN(Cc2ccc(Cl)cc2)CC1 (stereo unspecified),,20.6 µM (active)
O=C1CC2(CCCC2)C(=O)N1CN1CCN(S(=O)(=O)c2ccc(F)cc2F)CC1,-2.62%,
COc1ccc(-c2cc(=O)oc3cc(OCC(=O)N(C)C4CCS(=O)(=O)C4)ccc23)cc1 (stereo unspecified),-0.332%,
COc1cccc(CNC(=O)C(NS(=O)(=O)c2ccc3nc(C)sc3c2)C(C)C)c1 (stereo unspecified),-22.3%,
CCOc1ccc(CC(=O)Nc2ccc(S(=O)(=O)Nc3cc(C)on3)cc2)cc1OCC,1.83%,
CC1CCCCC1NC(=O)c1cc(=O)[nH]c2ccccc12 (stereo unspecified),-24.4%,
CCOc1ccccc1NC(=O)NC1CCCCCCC1,7.99%,

SMILES,"activity change, negative = growth inhibition",Potency
O=C(NC1CCCC1)C(c1ccc(N2CCOCC2)cc1)N(C(=O)c1ccco1)c1ccccc1F (stereo unspecified),-27.7%,
O=C(O)CCn1c(SCc2cc(=O)n3ccccc3n2)nc2ccsc2c1=O,-2.92%,
C[C@H](NC(=O)C1CC(=O)N(c2ccc3c(c2)OCO3)C1)C(=O)NCc1ccco1 (stereo partly specified),5.08%,
COc1ccccc1N1CC(C(=O)Nc2ccc(S(=O)(=O)N3CCOCC3)cc2)CC1=O (stereo unspecified),11.5%,
O=[N+]([O-])c1ccc2[nH]c3c(c2c1)CCCC3O (stereo unspecified),-21.5%,
Cc1ccc(C(=O)NC2CCN(C(=O)Nc3ccccc3Cl)CC2)cc1,-16.2%,
COC(=O)C(C)Oc1ccc2c(-c3cccc([N+](=O)[O-])c3)cc(=O)oc2c1 (stereo unspecified),-6.62%,
O=C(c1ccc(F)cc1)n1cc(C(=S)N2CCOCC2)c2ccccc21,,11.6 µM (active)
Cc1ccc(NC(=O)Cn2nc(C)c3ccccc3c2=O)c(C)c1,-20.9%,
CN(C)C(=O)c1ccc(-c2cncnc2Nc2ccccc2)cc1,-23.9%,
Nc1ncc(S(=O)(=O)Nc2ccc(OC(F)(F)F)cc2)cn1,-22.8%,
Cc1ccc(F)cc1S(=O)(=O)Nc1cccc(C(=O)N2CCCC(C(N)=O)C2)c1 (stereo unspecified),18.7%,
O=C(c1ccccn1)c1ncc(C(F)(F)F)cc1Cl,0.458%,
CCN(Cc1ccccc1)Cc1c(O)ccc2c(=O)c(-c3ccc(Cl)cc3Cl)coc12,6.31%,
Nc1ccn(CC(=O)N2CCN(c3ccccn3)CC2)c(=O)n1,-6.28%,
Cc1ccc2c(c1)nnc1nnc(SCC(=O)O)n12,-18%,
Cc1ccc(C(=O)Nc2ccc(C(=O)O)cc2)cc1S(=O)(=O)Nc1ccccc1,0.751%,
COC1=C/C(=C/c2c(N)n3nc(CC(=O)N4CCOCC4)sc3nc2=O)C=CC1=O,-9.01%,
CS(=O)(=O)N(CC(=O)N1CCN(c2ccc(F)cc2)CC1)C1CCCCC1,-11.2%,
CC(C)Oc1ccc(C2NC(=O)NC2=O)cc1 (stereo unspecified),1.33%,
CC(C)C(=O)NC(NC(=S)NC1CCS(=O)(=O)C1)C(Cl)(Cl)Cl (stereo unspecified),-0.69%,
O=C(c1nnc(-c2ccc(Cl)cc2)o1)C1CCCC1,-0.7%,
S=C(NCCc1ccccc1)N1CCCCC1,14.3%,
CC1(C(=O)NCc2ccc(F)c(F)c2)Cc2c(-c3ccc4c(c3)OCO4)ccnc2O1 (stereo unspecified),,2.91 µM (active)
Cc1ccccc1CSc1nc(-c2ccccc2)nc2c1Cc1c(CO)cnc(C)c1O2,-18.4%,
Cc1ccc(Cn2c(C)c3cnn(CC(=O)NCc4ccccc4)c(=O)c3c2C)cc1,,2.91 µM (active)

SMILES,"activity change, negative = growth inhibition",Potency
C#CCCCc1nc2ccccc2c(=O)n1N,-22.3%,
CC1CN(C(=O)CN2C(=O)NC(C)(c3ccccc3)C2=O)CC(C)O1 (stereo unspecified),-7.19%,
O=C(NCCCN1CCOCC1)c1ccccc1NS(=O)(=O)c1ccc(Br)cc1,-9.57%,
COc1ccc(-n2cnc3cc(C(=O)NC4CCCC4)ccc32)cc1,-25.9%,
CCOC(=O)c1ccccc1NS(=O)(=O)c1ccc(OC)cc1,,14.6 µM (active)
Cc1[nH]c2ccc(C(=O)N3CCN(C)CC3)cc2c1C,-6.28%,
COc1ccc(-c2csc(C(O)c3cccc(Cl)c3)n2)cn1 (stereo unspecified),,20.6 µM (active)
CCNC(=S)N1CCC(c2nc3cc(C)c(C)cc3[nH]2)CC1,-14.5%,
Cc1ccc(SCC(=O)Nc2nncs2)cc1,0.103%,
O=C(CN1CCN(c2ccccc2F)CC1)c1ccc2c(c1)OCO2,-2.9%,
O=C(NCc1ccc(F)cc1)C1CCC(CNc2c(N3CCOCC3)c(=O)c2=O)CC1 (stereo unspecified),17.8%,
CCCCOc1ccc(C(=O)NN2CCN(C)CC2)cc1,0.162%,
COc1ccc(N(CC(=O)N2CCOCC2)S(=O)(=O)c2ccccc2)cc1Cl,-12.2%,
COc1ccc(C(CNC(=O)c2cc3c(s2)CCCC3)N2CCOCC2)cc1 (stereo unspecified),0.592%,
Cc1nc2ccc(S(=O)(=O)N(C)CC(=O)NC(C)c3ccccc3)cc2s1 (stereo unspecified),3.67%,
CNC[C@H](CC1CCCCC1)NC[C@H](NCCC1CCCC1)[C@H](C)O,,20.6 µM (active)
O=C(Cc1ccc(S(=O)(=O)N2CCOCC2)s1)N1CCN(c2ccc(C(F)(F)F)cc2[N+](=O)[O-])CC1,,9.2 µM (active)
C[C@@H]1CN([C@H](C)CO)C(=O)c2cc(Br)cnc2O[C@@H]1CN(C)Cc1cncnc1,1.36%,
COc1cc(NC(=O)c2[nH]cnc2C(N)=O)cc(C(=O)Nc2cccc(C(F)(F)F)c2)c1,,18.4 µM (active)
O=C(CC(NS(=O)(=O)c1ccc(Cl)cc1)c1ccco1)NC1CCCC1 (stereo unspecified),-3.48%,
C=CCN(CC=C)C(=O)COC(=O)c1n[nH]c2ccccc12,2.16%,
O=C(CCNC(=O)c1ccccc1Cl)NCc1ccco1,11.9%,
Cc1cc(OCCCCOc2ccc(C#N)cc2)ccc1[N+](=O)[O-],,8.2 µM (active)
